Records with an inconclusive call do not appear. Active and inactive are the calls of the source. Unless noted, calls come from the whole dose curve; as a rule, active = well fitted curve in the direction sought with a large enough effect; inconclusive = small, poorly fitted or top-dose-only effect, or another doubt; inactive = no such curve, though single readings can be large; an effect the other way counts as inactive or inconclusive. Numbered stars: 1 amine (or outer) side, 2 acyl side, 3 side chain; on linkers, the order of the positions; unused ones are H or OH. Bridge positions count the residues as written; N and C are the ends. Square brackets hold non-standard residues; d marks the D form. Peptide text beside a SMILES is read from it. I, II: the chains in the order shown. Actinocin(9to1) = Cc1c2oc3c(C)ccc(C(=O)[*:1])c3nc-2c(C(=O)[*:2])c(N)c1=O; NMeV = CN[C@H](C(=O)O)C(C)C; Sar = CNCC(=O)O
Key:
[1] = qHTS assay for measurement of the activity of small molecule inhibitors on Zika virus induced Caspase-3 activity in human iPSC derived neural progenitor cells (hNPCs) (AID 1224857); note: nearly all actives have a fitted effect of over 65% in size
Method in brief: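 Percent inhibition of virus-induced caspase-3/7 luminescence (Caspase-Glo), scaled between uninfected cells and Zika-infected cells. hNPCs received compound 1 hr before ZIKV at 2 FFU/cell, with 6 hours infection at 37 C.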

[2] = qHTS assay for measurement of the activity of small molecule inhibitors on Zika virus induced Caspase-3 activity in human astrocytoma cells (AID 1224859)
Method in brief: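 Luminescent caspase-3/7 read-out (30 min reagent, room temperature) in human SNB-19 cells infected 6 h with ZIKV (2 FFU/cell) after 1 h compound pre-incubation; Data were normalised to uninfected and infected wells.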

[3] = NS1 protein of Zika virus - qHTS assay to identify small molecule inhibitors in human HEK 293 cells (AID 1347053); note: nearly all actives have a fitted effect of over 55% in size
Method in brief: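 Following 20 h seeding, HEK 293 cells took compound, then 1 h later ZIKV MR766 (MOI = 0.5). Incubation ran 24 h at 37 C before TR-FRET detection of NS1; a drop in signal indicates inhibition.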

[4] = Identifying Small Molecule Inhibitors of Pancreatic Cancer Stem Cells (SN12C, Adherent) (AID 1259358); details: viability/growth inhibition;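 note: potency is the fitted concentration of half-maximal effect; cell survival measured after 48 h of compound exposure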
Method in brief: (§1)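 Pre-formed 14-day tumor spheroids or adherent cells dosed and incubated 48 h, 37C, 5% CO2. Viability assessed by CellTiter-Glo.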

[5] = Identifying Small Molecule Inhibitors of Pancreatic Cancer Stem Cells (Panc1, Spheroid) (AID 1259359); details: Panc1 spheroid cancer stem cell viability;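 note: potency is the fitted concentration of half-maximal effect; compound exposure lasted 48 h before reading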
Method in brief: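 Endpoint: ATP-based luminescence, 48 h drug exposure. Bortezomib at 9.2 uM final as full-kill control; DMSO vehicle as negative control; activity normalized between vehicle and cell-free wells.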

[6] = Identifying Small Molecule Inhibitors of Pancreatic Cancer Stem Cells (SN12C, Spheroid) (AID 1259360); details: SN12C spheroid viability; note: potency is the fitted concentration of half-maximal effect
Method in brief: as §1

[7] = Identifying Small Molecule Inhibitors of Pancreatic Cancer Stem Cells (A278, Adherent) (AID 1259361);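 note: viability read after 48 h compound exposure; nearly all actives have a fitted effect of over 35% in size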
Method in brief: as §1

[8] = P-glycoprotein substrates identified in KB-8-5-11 adenocarcinoma cell line, qHTS therapeutic library screen (AID 1346987); note: nearly all actives have a fitted effect of over 65% in size; note: potency is the fitted concentration of half-maximal effect
Method in brief: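 KB-8-5-11: colchicine-selected sub-line of KB-3-1 over-expressing P-gp; assay medium lacked colchicine. 72 h drug exposure at 37 degree C, CellTiter-Glo.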

[9] = P-glycoprotein substrates identified in KB-3-1 adenocarcinoma cell line, qHTS therapeutic library screen (AID 1346986); details: KB-3-1 parental cells viability, CellTiter-Glo, 72 h; at 44.5 µM (top of the series); note: nearly all actives have a fitted effect of over 60% in size
Method in brief: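 Counter-screen: cherry-picked hits retested in the KB pair and in HEK-293 pcDNA/MDR-19 cells ± tariquidar. Primary screen used 72 h CellTiter-Glo viability in KB-3-1 and KB-8-5-11.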

[10] = qHTS profiling of the MIPE4 collection as inhibitors of Plasmodium falciparum (DD2) proliferation (AID 743345; call rule not given here); details: P. falciparum Dd2 in erythrocytes, SYBR Green DNA, 72 h; at 28.5 µM (top of the series) unless noted
Method in brief: (§2)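 Erythrocytes infected with P. falciparum (0.3% parasitemia, 2.5% hematocrit) incubated with compounds 72 h at 37 C, 5% CO2. Lysis with saponin/Triton buffer containing SYBR Green I, overnight at room temperature in the dark; DNA fluorescence (485/535 nm) normalised to 0.29 uM artemisinin and DMSO.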

[11] = qHTS profiling of the MIPE4 collection as inhibitors of Plasmodium falciparum (DD2) proliferation (Rep 2) (AID 743346; call rule not given here); details: P. falciparum Dd2 in erythrocytes, SYBR Green DNA, 72 h; at 28.5 µM (top of the series) unless noted
Method in brief: as §2

[12] = qHTS profiling of the MIPE4 collection as inhibitors of Plasmodium falciparum (HB3) proliferation (AID 743347; call rule not given here); details: P. falciparum HB3 in erythrocytes, SYBR Green DNA, 72 h; at 28.5 µM (top of the series) unless noted
Method in brief: as §2

[13] = Identifying Small Molecule Inhibitors of Pancreatic Cancer Stem Cells (Panc1, Adherent) (AID 1259362); details: viability; note: potency is the fitted concentration of half-maximal effect
Method in brief: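 Luminescent ATP readout (CellTiter-Glo) quantifies surviving cells after a 48 h drug incubation. Normalization uses DMSO wells as no inhibition and media-only wells as full inhibition; bortezomib served as positive control.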

[14] = Natriuretic polypeptide receptor (hNpr1) antagonism - Pilot counterscreen GloSensor control cell line (AID 1347045; calls by dose curve)
Method in brief: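 HEK293 cells carrying the GloSensor cGMP sensor (GIP/pGS-40F) were loaded with 2% GloSensor reagent for 2 h, exposed to compounds for 30 min, and then stimulated with 50 uM sodium nitroprusside for 20 min at room temperature.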

[15] = target: Atrial natriuretic peptide receptor 1 (Homo sapiens) (UniProt P16066); test: Natriuretic polypeptide receptor (hNpr1) antagonism - Pilot screen (AID 1347049; calls by dose curve;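 note: agonist-evoked cGMP luminescence read 20 min after hNppA addition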)
Chain of Atrial natriuretic peptide receptor 1 (Homo sapiens) (P16066 whole entry, looked up): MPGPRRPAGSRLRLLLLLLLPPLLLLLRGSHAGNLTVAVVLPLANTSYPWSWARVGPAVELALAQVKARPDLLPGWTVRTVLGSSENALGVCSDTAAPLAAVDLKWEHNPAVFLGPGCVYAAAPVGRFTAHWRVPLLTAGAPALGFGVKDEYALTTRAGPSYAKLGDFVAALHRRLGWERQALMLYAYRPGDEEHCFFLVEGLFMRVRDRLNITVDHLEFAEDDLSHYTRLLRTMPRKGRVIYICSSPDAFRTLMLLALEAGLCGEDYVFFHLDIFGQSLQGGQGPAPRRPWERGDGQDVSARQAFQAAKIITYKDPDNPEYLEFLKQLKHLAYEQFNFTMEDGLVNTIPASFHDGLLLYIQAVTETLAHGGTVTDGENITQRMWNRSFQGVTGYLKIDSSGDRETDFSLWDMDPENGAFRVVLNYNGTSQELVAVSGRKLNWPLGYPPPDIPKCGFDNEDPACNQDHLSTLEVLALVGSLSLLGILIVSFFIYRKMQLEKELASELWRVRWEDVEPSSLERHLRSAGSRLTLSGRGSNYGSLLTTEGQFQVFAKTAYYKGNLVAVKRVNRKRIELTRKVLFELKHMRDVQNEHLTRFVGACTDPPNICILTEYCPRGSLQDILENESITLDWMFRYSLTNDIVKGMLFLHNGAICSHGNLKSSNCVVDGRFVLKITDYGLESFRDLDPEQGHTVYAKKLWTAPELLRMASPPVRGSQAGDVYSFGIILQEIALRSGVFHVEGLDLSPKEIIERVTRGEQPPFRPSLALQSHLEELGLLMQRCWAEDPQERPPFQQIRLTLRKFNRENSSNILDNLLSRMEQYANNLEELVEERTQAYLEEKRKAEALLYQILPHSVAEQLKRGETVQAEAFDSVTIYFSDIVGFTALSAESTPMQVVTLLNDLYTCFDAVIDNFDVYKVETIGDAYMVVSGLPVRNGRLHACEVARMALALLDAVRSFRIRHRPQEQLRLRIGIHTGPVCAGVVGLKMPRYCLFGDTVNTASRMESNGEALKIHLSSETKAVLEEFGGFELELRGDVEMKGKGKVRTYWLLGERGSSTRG
Method in brief: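 Readout is cGMP-driven firefly luciferase luminescence in HEK293 cells carrying hNpr1 and a PDE5-domain GloSensor, read before and 20 min after 0.1 nM hNppA stimulation. Cells had 2% substrate reagent for 2 h and test compound for 30 min.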

[16] = target: Tyrosine-protein phosphatase non-receptor type substrate 1 (Homo sapiens) + Leukocyte surface antigen CD47 (Homo sapiens) (UniProt P78324+Q08722); test: CD47-SIRPalpha protein protein interaction - LANCE assay qHTS validation (AID 1347057; active = well fitted curve in the direction sought with a large enough effect in the signal ratio, with a control signal flat, not every such curve was filed as active; the % refers to the signal ratio)
Chain of Tyrosine-protein phosphatase non-receptor type substrate 1 (Homo sapiens) + Leukocyte surface antigen CD47 (Homo sapiens) (P78324 whole entry, looked up): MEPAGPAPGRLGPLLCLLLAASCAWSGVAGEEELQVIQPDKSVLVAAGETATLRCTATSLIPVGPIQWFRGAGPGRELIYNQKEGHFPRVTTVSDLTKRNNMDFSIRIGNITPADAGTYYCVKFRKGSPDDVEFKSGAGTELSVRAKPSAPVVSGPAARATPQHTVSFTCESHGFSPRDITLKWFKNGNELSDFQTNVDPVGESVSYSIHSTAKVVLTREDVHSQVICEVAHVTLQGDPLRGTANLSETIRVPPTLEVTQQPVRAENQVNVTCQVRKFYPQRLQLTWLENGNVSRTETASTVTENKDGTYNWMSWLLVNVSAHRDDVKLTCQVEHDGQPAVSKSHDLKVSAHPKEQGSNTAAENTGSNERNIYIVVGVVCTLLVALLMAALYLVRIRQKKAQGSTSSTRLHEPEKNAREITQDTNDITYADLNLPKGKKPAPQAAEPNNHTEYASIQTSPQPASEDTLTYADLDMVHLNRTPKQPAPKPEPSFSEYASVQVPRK
Chain of Tyrosine-protein phosphatase non-receptor type substrate 1 (Homo sapiens) + Leukocyte surface antigen CD47 (Homo sapiens) (Q08722 whole entry, looked up): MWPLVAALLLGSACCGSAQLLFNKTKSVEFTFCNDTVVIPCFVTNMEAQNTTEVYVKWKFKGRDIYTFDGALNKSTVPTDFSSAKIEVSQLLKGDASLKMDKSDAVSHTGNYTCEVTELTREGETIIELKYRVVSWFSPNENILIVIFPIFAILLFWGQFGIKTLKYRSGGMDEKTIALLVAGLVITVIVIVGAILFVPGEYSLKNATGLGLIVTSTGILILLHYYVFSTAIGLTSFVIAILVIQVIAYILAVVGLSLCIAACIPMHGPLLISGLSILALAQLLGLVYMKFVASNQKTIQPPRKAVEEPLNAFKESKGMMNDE
Method in brief: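 First, His-tagged CD47 and Eu-labelled anti-His antibody met the compound for 30 min; next, site-specifically biotinylated SIRPalpha was added for 30 min; finally streptavidin-APC was added before reading the TR-FRET ratio.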

[17] = qHTS assay to identify small molecule inhibitors of chordoma cells - UCH-2 (AID 1259356)

CC(=O)OCC(=O)[C@@]1(OC(C)=O)[C@@H](C)C[C@H]2[C@@H]3C[C@H](F)C4=CC(=O)C=C[C@]4(C)[C@@]3(F)[C@@H](O)C[C@@]21C
inactive: outcome [1] | outcome [2] | Potency [3]

CCN(CCCCOC(=O)c1ccc(OC)c(OC)c1)C(C)Cc1ccc(OC)cc1 (configuration not stated)
inactive: outcome [1] | outcome [2] | Potency [3]

COc1cccc2c1C(=O)c1c(O)c3c(c(O)c1C2=O)C[C@@](O)(C(=O)CO)C[C@@H]3O[C@H]1C[C@H](N)[C@H](O)[C@H](C)O1
active: Potency [4] 3.32 µM | Potency [5] 5.9 µM | Potency [6] 18.7 µM | IC50 (viability decrease) [7] 0.418 µM
inactive: outcome [1] | outcome [2] | Potency [8]

Cc1onc(-c2c(Cl)cccc2Cl)c1C(=O)N[C@@H]1C(=O)N2[C@@H]1SC(C)(C)[C@@H]2C(=O)O
inactive: outcome [1] | outcome [2] | Potency [8] | Potency [3]

OC[C@H]1O[C@H](O[C@]2(CCl)O[C@H](CCl)[C@@H](O)[C@@H]2O)[C@H](O)[C@@H](O)[C@H]1Cl
inactive: outcome [1] | outcome [2] | outcome [9] | Potency [8] | Potency [3]

CCCCS(=O)(=O)N[C@@H](Cc1ccc(OCCCCC2CCNCC2)cc1)C(=O)O
inactive: outcome [1] | outcome [2] | outcome [9] | Potency [8] | Potency [3]

Cc1ccccc1C(=O)Nc1ccc(C(=O)N2CCCC(N(C)C)c3ccccc32)cc1 (configuration not stated)
inactive: outcome [1] | outcome [2] | Potency [3]
active: Potency [8] 5.8 µM

CNCC[C@@H](Oc1ccccc1C)c1ccccc1
inactive: outcome [1] | outcome [2] | Potency [8] | Potency [3]

NC[C@H]1O[C@H](O[C@H]2[C@H](O)[C@@H](O[C@H]3O[C@H](CO)[C@@H](O)[C@H](N)[C@H]3O)[C@H](N)C[C@@H]2N)[C@H](N)[C@@H](O)[C@@H]1O
inactive: outcome [1] | outcome [2] | Potency [8] | Potency [3]

COc1cc2c(cc1O)CC[C@@H]1[C@@H]2CC[C@]2(C)[C@@H](O)CC[C@@H]12
inactive: outcome [1] | outcome [2] | outcome [14] | outcome [15] | Potency [3] | outcome [16]
130%: parasite growth, % of control (lower = inhibition) [11]
active: Potency [4] 2.35 µM | Potency [6] 5.9 µM | IC50 (viability decrease) [7] 0.935 µM | Potency [13] 1.05 µM
96.4%: parasite growth remaining, % of DMSO control (lower = more inhibition) [10]
83.5%: growth, % of control [12]

COC(=O)C1=C(C)NC(C)=C(C(=O)O[C@@H]2CCCN(Cc3ccccc3)C2)[C@@H]1c1cccc([N+](=O)[O-])c1
inactive: outcome [1] | outcome [2] | Potency [3]
active: Potency [8] 20.6 µM

COc1c(C)c2c(c(O)c1C/C=C(\C)CCC(=O)O)C(=O)OC2
inactive: outcome [1] | outcome [2] | Potency [17] | Potency [3]

CN(C)/N=N/c1nc[nH]c1C(N)=O
inactive: outcome [1] | outcome [2] | Potency [3]

CC1(C)OC[C@@H](COC(=O)CCc2ccc(OC[C@@H](O)CNCCNC(=O)N3CCOCC3)cc2)O1
inactive: outcome [1] | outcome [2] | Potency [8] | Potency [3]

CC(=O)OCC(=O)[C@@]12OC(C)(C)O[C@@H]1C[C@H]1[C@@H]3C[C@H](F)C4=CC(=O)C=C[C@]4(C)[C@@]3(F)[C@@H](O)C[C@@]12C
inactive: outcome [1] | outcome [2] | Potency [17] | Potency [3]

Cc1nc2n(c(=O)c1CCN1CCC(c3noc4cc(F)ccc34)CC1)CCC[C@H]2O
inactive: outcome [1] | outcome [2] | Potency [8] | Potency [3]

CN(C)CCCOc1nn(Cc2ccccc2)c2ccccc12
inactive: outcome [1] | outcome [2] | Potency [8] | Potency [3]

Cc1c2oc3c(C)ccc(C(=O)N[C@@H]4C(=O)N[C@H](C(C)C)C(=O)N5CCC[C@H]5C(=O)N(C)CC(=O)N(C)[C@@H](C(C)C)C(=O)O[C@@H]4C)c3nc-2c(C(=O)N[C@@H]2C(=O)N[C@H](C(C)C)C(=O)N3CCC[C@H]3C(=O)N(C)CC(=O)N(C)[C@@H](C(C)C)C(=O)O[C@@H]2C)c(N)c1=O (I: T[dV]P[Sar][NMeV] / II: T[dV]P[Sar][NMeV]; ester I:1-I:C, II:1-II:C; linker I:N-II:N via Actinocin(9to1))
inactive: outcome [1] | outcome [2] | Potency [3]

O=c1[nH]c(=O)n([C@H]2CCCO2)cc1F
inactive: outcome [1] | outcome [2] | Potency [8] | Potency [3]

CC(C)(C)NC(=O)[C@@H]1CN(Cc2cccnc2)CCN1C[C@@H](O)C[C@@H](Cc1ccccc1)C(=O)N[C@H]1c2ccccc2C[C@H]1O
inactive: outcome [1] | outcome [2] | Potency [8] | Potency [3]

COC(=O)CCc1ccc(OCC(O)CNC(C)C)cc1 (configuration not stated)
inactive: outcome [1] | outcome [2] | Potency [8] | Potency [3]

O=C1OC2(c3ccc(O)cc3Oc3cc(O)ccc32)c2ccccc21
inactive: outcome [1] | outcome [2] | Potency [8] | Potency [3]

CC(C)n1nc(-c2cc3cc(O)ccc3[nH]2)c2c(N)ncnc21
inactive: outcome [1] | outcome [2]
active: Potency [8] 0.366 µM

CCCN1CCCC[C@H]1C(=O)Nc1c(C)cccc1C
inactive: outcome [1] | outcome [2] | Potency [8] | Potency [3]

Cc1ccc(Nc2c(F)cccc2Cl)c(CC(=O)O)c1
inactive: outcome [1] | outcome [2] | Potency [8] | Potency [3]

CNC(=O)CN(CCN(CCN(CC(=O)[O-])CC(=O)NC)CC(=O)[O-])CC(=O)[O-].O.[Gd+3]
inactive: outcome [1] | outcome [2] | Potency [8] | Potency [3]

COc1ccc(C2C(=O)c3ccccc3C2=O)cc1
inactive: outcome [1] | outcome [2] | Potency [8] | Potency [3]

From PubChem BioAssay (NCATS)
